FLuc counter: inhibits or activates purified firefly luciferase, miR-21 counter-screen. hit rate 6.9% among 360,000. Potency, µM (top dose mostly 57.5 µM), for the others: at the highest dose activity change, negative = inhibition, usual class: inhibitors. purified FLuc, Km substrates, luminescence inhibition;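 note: plate controls were vehicle for no effect and reference inhibitor for full effect; nearly all actives have a fitted effect of over 55% in size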
Target sequence (P08659 whole entry, looked up): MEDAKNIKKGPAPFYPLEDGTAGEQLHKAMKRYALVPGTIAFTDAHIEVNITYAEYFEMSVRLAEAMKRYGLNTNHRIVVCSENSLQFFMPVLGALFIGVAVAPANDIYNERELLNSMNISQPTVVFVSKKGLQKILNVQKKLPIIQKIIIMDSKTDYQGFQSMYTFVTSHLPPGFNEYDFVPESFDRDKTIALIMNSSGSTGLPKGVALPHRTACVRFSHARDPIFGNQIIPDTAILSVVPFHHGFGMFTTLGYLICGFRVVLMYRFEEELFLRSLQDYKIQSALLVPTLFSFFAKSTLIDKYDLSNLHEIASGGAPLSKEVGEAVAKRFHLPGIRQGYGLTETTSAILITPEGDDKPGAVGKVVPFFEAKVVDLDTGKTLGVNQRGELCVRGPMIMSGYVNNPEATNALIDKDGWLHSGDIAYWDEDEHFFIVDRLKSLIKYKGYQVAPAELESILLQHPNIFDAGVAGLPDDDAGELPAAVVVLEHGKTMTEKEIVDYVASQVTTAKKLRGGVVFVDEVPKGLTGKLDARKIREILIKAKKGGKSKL
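Purified P. pyralis luciferase, 10 nM final, with Km-level 10 uM D-luciferin and 10 uM ATP in 50 mM Tris acetate pH 7.5, 10 mM Mg acetate, 0.01% Tween-20, 0.05% BSA; 6-point qHTS titration about 60 µM downward; luminescence read.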
SMN2 splice up: enhancers of SMN2 splice variant expression; HEK293 SMN2-luciferase splicing reporter, luminescence, 30-36 h; hit rate 2.8% among 210,000; Potency, µM (highest dose often 46.1 µM), without a hit: at the top dose activity change, positive = activation, usual class: activators; AID 1458; note: % of control where 0% means no effect; nearly all actives have a fitted effect of over 55% in size
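HEK293 cells carry an SMN2 […]–luciferase reporter in which exon 7 inclusion puts luciferase in frame. Cells were plated 10-12 h before compound addition, then incubated 30-36 h at 37C. ONE-Glo luminescence was read; sodium butyrate at 4.5 mM final served as control.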
ELG1 DNA repair: ELG1-dependent DNA repair inhibition; HEK293T ELG1-luciferase reporter, luminescence, 16 h; DNA damage induced by 5-fluorouridine; Potency, µM (titrated, usually from 46.1 µM), for the others: top-dose activity change, negative = inhibition, hits mostly inhibitors; hit rate 2.3% among 330,000; note: % is set by controls: 0 for no effect and ±100 for the full control effect; nearly all actives have a fitted effect of over 55% in size
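Cells (2,000 per well) received 5-fluorouridine plus test compound or DMSO and were incubated 16 hr at 37 °C, 5% CO2. Luciferase activity was read by luminescence 30 min after ONE-Glo addition; signal suppression marked inhibition of damage-induced ELG1 function.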
NPC1 promoter act: activates the NPC1 promoter; hit rate 2.4% among 320,000; Huh7 NPC1 promoter luciferase reporter, 24 h; Potency, µM (top dose mostly 9.22 µM), for the others: top-dose activation, actives largely listed as activators; note: % of control where 0% means no effect; nearly all actives have a fitted effect of over 60% in size
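In 1536-well qHTS, Huh7 cells harboring an NPC1 promoter–luciferase construct received compound for 24 h; activation was quantified by luminescence following luciferase reagent addition.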
Rab9 promoter act: activators of Rab9 promoter | Huh7 Rab9 promoter-luciferase reporter, luminescence, 24 h | Potency, µM (titrated, usually from 9.22 µM), inactives show at the highest dose activation, negative = inhibition, hits mostly activators | hit rate 2.8% among 320,000 | AID 485297; note: % of control where 0% means no effect; nearly all actives have a fitted effect of over 60% in size
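Promoter activation is measured as luciferase luminescence in Huh7 cells stably transfected with a Rab9 promoter–luciferase construct, following 24 h compound exposure at 37 °C and 10 min reagent incubation at ambient temperature.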
ELG1 genotoxic: genotoxicity induction in ELG1-luciferase HEK293T cells; Potency, µM (top dose mostly 46 µM), for the others: at the highest dose activity change, positive = activation, most hits filed as activators; hit rate 1.3% among 330,000; HEK293T ELG1-luciferase reporter, luminescence, 16 h; AID 504466; note: % of control where 0% means no effect; nearly all actives have a fitted effect of over 60% in size
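Step 1: seed 2,000 HEK293T ELG1-luciferase cells per well. Step 2: add compound or DMSO, incubate 16 hr at 37 °C. Step 3: ONE-Glo, 30 min at room temperature, read luminescence.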
* = called active by the depositor; ? = inconclusive; / = no result shown; [ ] = another dose, or the depositor's remark. The list is not random: actives were taken first. Their share in the collection is about 9.3%. Calls come from the whole dose curve; as a rule, active = well fitted curve in the direction sought with a large enough effect; inconclusive = small, poorly fitted or top-dose-only effect, or another doubt; inactive = no such curve, though single readings can be large; an effect the other way counts as inactive or inconclusive. Potency is the fitted concentration of half-maximal effect.

SMILES	FLuc counter	SMN2 splice up	ELG1 DNA repair	NPC1 promoter act	Rab9 promoter act	ELG1 genotoxic
Cc1cc(C=C2C(=O)N(C)C(=S)N(C)C2=O)c(C)n1C1CCCC1	2.4µM*	-14%	0%	0%	-9%	?
CCCCCCn1c(=O)c(C(=O)Nc2nc(CC(=O)OCC)cs2)c(O)c2ccccc21	1%	/	1.6µM*	3%	-5%	-7%
O=C(Nc1ccc(Cl)cc1)OC1CN2CCC1CC2 (stereo not given)	15µM*	/	?	?	?	?
Cc1cc(C=C2C(=O)NC(=O)NC2=O)c(C)n1-c1ccc2c(c1)OCO2	2.7µM*	-19%	15%	-2%	-3%	1%
Cn1ncnc2c(=O)n(C)c(=O)nc1-2	-4%	-11%	6.5µM*	-55%	-57%	-17%
CC1(C)OC1COc1c2occc2cc2ccc(=O)oc12 (stereo not given)	-2%	4%	2%	-3%	-7%	-1%
O=C(O)CCCc1ccc(N(CCCl)CCCl)cc1	?	-68%	0%	6%[46.1 µM]	-6%[46.1 µM]	5%
O=c1[nH]c(=S)[nH]c(O)c1N=Nc1cccc(S(=O)(=O)N2CCOCC2)c1	2%	/	?	1%	-1%	1%
O=C1NC(=O)N(c2ccc(F)cc2)C(=O)/C1=C/c1ccsc1	19µM*	9%	9%	5%	-1%	2%
O=P(C(c1ccc2c(c1)OCO2)N1CCOCC1)(N1CCOCC1)N1CCOCC1 (stereo not given)	0%	1%	15%	-2%	-6%	0%
CC1CCCC(C)N1/N=C/c1c[nH]c2ccc(Br)cc12 (stereo not given)	1%	-26%	-6%	1%	2%	-7%
Cc1ccc(CNC(=O)c2ccccc2NC(=O)c2nsc3ccccc23)cc1	17µM*	/	/	/	/	/
CCC12CCN(CCc3ccc([N+](=O)[O-])cc3)CC1Oc1c(O)cccc12 (stereo not given)	2%	/	/	/	/	/
COc1ccc(/C=C/C(=O)NC(=S)N2C[C@H]3C[C@H](C2)c2cccc(=O)n2C3)cc1OC	1%	/	38%	1%	-1%	7%
CCOP(=S)(OCC)N1CCOCCOCCN(P(=S)(OCC)OCC)CCOCCOCC1	-1%	-7%	-19%	-6%	-1%	-9%
COc1cc2c(cc1OC)CC[N+](C)=C2	-3%	/	?	-5%	-2%	-2%
CCC(=O)N1CC(=O)Nc2ccc(F)cc2C1c1ccccc1 (stereo not given)	4%	-1%	8%	1%	0%	-6%
COc1ccc(CNCCc2ccc(Cl)cc2)c(OC)c1OC	1%	/	?	0%	-9%	-19%
CCOc1ccc(-c2cn3c(n2)sc2cc(C(=O)N4CCCC(C)C4)ccc23)cc1 (stereo not given)	4.3µM*	0%	/	/	/	/
COc1ccc(N=Cc2c(O)n(Cc3ccccc3)c(=S)[nH]c2=O)c(OC)c1	1.2µM*	/	?	?	?	?
N#CC(C(=O)C12CC3CC(CC(C3)C1)C2)c1nc2ccccc2[nH]1 (stereo not given)	11µM*	-33%	-11%	-6%	4%	1%
O=C1NC(=O)C(=Cc2ccsc2)C(=O)N1	?	/	0%	-8%	-9%	0%
CC1=NN(c2ccccc2)C(=O)C1/C=C1\C(=O)NC(=O)N(c2ccc(C)c(C)c2)C1=O (stereo not given)	15µM*	6%	-2%	0%	-4%	-6%
Cc1cc(C(=O)N=Nc2c(O)n(C)c3ccccc23)c(C)o1	2.7µM*	7.1µM*	?	2.5µM*	3.5µM*	7.3µM*
O=C(Cn1cc(C(=O)c2ccccc2F)c2ccccc21)NCc1ccco1	-1%	-6%	4%	4%	8%	6%
Nc1c(C(=O)Nc2ccc(F)c(Cl)c2)sc2nc3c(cc12)N1CCC3CC1	8.5µM*	-45%	/	/	/	/
COCCOC(=O)c1c(C)oc2ccc(OC(=O)N(C)C)cc12	?	-10%	10%	15%	3%	-1%
O=C(c1cc(-c2ccccc2)nc2ccccc12)N1CCC2(CC1)OCCO2	?	0%	-1%	-2%	2%	0%

Source: PubChem BioAssay
